From PubChem BioAssay (NCI)
Compounds without any hit were thinned out: in the full panel of roughly 79,000, 15% have a hit. Activity calls are given as the source filed them. Cut-off read from the data, not from the text of the source: active = growth inhibition above about 70%; inactive = the rest.

Experiments:
[1] = NCI Yeast Anticancer Drug Screen. Data for the rad52 strain (AID 147);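 note: 0% = growth of vehicle-treated control cultures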; settings: S. cerevisiae rad52 mutant growth inhibition, stronger effect = higher value
Method in brief: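 DNA repair-defective yeast; compound exposure; growth scored against vehicle controls.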

[2] = NCI Yeast Anticancer Drug Screen. Data for the rad50EPP+ strain (AID 151);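 note: 0% = growth of vehicle-treated control cultures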; settings: S. cerevisiae rad50 mutant strain, stronger effect = higher value
Method in brief: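 rad50EPP+ yeast treated with test compounds. Readout: growth vs vehicle control.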

[3] = NCI Yeast Anticancer Drug Screen. Data for the mgt1 strain (AID 153); settings: S. cerevisiae mgt1 mutant growth inhibition, stronger effect = higher value
Method in brief: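 Growth inhibition relative to vehicle controls was scored for the mgt1 yeast strain after compound exposure.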

[4] = NCI Yeast Anticancer Drug Screen. Data for the rad50 strain (AID 155);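 note: 0% = growth of vehicle-only cultures of the same strain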; settings: S. cerevisiae rad50 strain growth inhibition, stronger effect = higher value
Method in brief: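 Readout: growth inhibition relative to vehicle-treated cultures. Compound exposure was carried out in a genetically defined yeast strain deficient in DNA damage repair.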

[5] = NCI Yeast Anticancer Drug Screen. Data for the mec2-1 strain (AID 157); settings: S. cerevisiae mec2-1 strain, stronger effect = higher value
Method in brief: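 Growth inhibition is read against vehicle-treated controls after compound exposure of the mec2-1 yeast strain, which is defective in DNA damage repair or cell cycle control.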

[6] = NCI Yeast Anticancer Drug Screen. Data for the rad14 strain (AID 159);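 note: 0% = growth of vehicle-treated control cultures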; settings: S. cerevisiae rad14 strain growth inhibition, stronger effect = higher value
Method in brief: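 Growth inhibition vs vehicle controls; genetically altered yeast strain (DNA damage repair defect) treated with test compounds.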

[7] = NCI Yeast Anticancer Drug Screen. Data for the sgs1 mgt1 strain (AID 161);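 note: 0% = growth of cultures given vehicle only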; settings: S. cerevisiae sgs1 mgt1 strain, stronger effect = higher value
Method in brief: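 Growth of a repair-deficient yeast mutant was monitored after compound treatment and expressed as inhibition relative to vehicle-treated cultures.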

[8] = NCI Yeast Anticancer Drug Screen. Data for the CLN2oe strain (AID 163);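 note: 0% = growth of vehicle-only control cultures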; settings: S. cerevisiae CLN2oe strain, stronger effect = higher value
Method in brief: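 Compound-treated yeast; growth vs vehicle ctrl = % inhibition. Genetically altered strain (cell-cycle control).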

[9] = NCI Yeast Anticancer Drug Screen. Data for the bub3 strain (AID 167); settings: S. cerevisiae bub3 mutant strain, stronger effect = higher value
Method in brief: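 Readout: yeast growth inhibition, expressed relative to vehicle-only wells. The test organism is a mutant strain from a panel with lesions in DNA repair or checkpoint genes.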

[10] = NCI Yeast Anticancer Drug Screen. Data for the wt2 strain (AID 169);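 note: 0% = growth of vehicle-treated yeast cultures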; settings: S. cerevisiae wt2 strain growth inhibition, stronger effect = higher value
Method in brief: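 Compound exposure of yeast; growth compared with vehicle controls; inhibition reported.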

[11] = NCI Yeast Anticancer Drug Screen. Data for the mlh1 strain (AID 171);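 note: 0% = growth of vehicle-treated control cultures of the same strain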; settings: S. cerevisiae mlh1 strain growth inhibition, stronger effect = higher value
Method in brief: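 Compounds are applied to a genetically altered yeast strain, and its growth is compared with that of vehicle-treated cultures to give percent inhibition.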

[12] = NCI Yeast Anticancer Drug Screen. Data for the sgs1 strain (AID 173);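 note: 0% = growth of vehicle-only control cultures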; settings: S. cerevisiae sgs1 mutant, stronger effect = higher value
Method in brief: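 Compounds applied to genetically altered yeast; growth compared with vehicle-treated cultures to give % inhibition.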

[13] = NCI Yeast Anticancer Drug Screen. Data for the mlh1 rad18 strain (AID 175); settings: S. cerevisiae mlh1 rad18 strain growth inhibition, stronger effect = higher value
Method in brief: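 Cells of a genetically altered yeast strain, deficient in DNA damage repair, were treated with compound. Their growth was then compared with that of vehicle-treated cultures to give inhibition.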

[14] = NCI Yeast Anticancer Drug Screen. Data for the wt1 strain (AID 149);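 note: 0% = growth of vehicle-treated wt1 cultures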; settings: S. cerevisiae wt1 strain (SPY 50644) growth inhibition, stronger effect = higher value
Method in brief: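 Growth inhibition read against vehicle controls after compound exposure of the wt1 yeast strain.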

[15] = NCI Yeast Anticancer Drug Screen. Data for the cln2 rad14 strain (AID 165);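 note: 0% = growth equal to vehicle treated cultures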; settings: S. cerevisiae cln2 rad14 strain, stronger effect = higher value
Method in brief: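 Growth inhibition, relative to vehicle-treated controls, is the read-out. The test organism is a yeast strain with defined genetic alterations, cln2 rad14.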

[16] = NCI Yeast Anticancer Drug Screen. Data for the rad18 strain (AID 177); settings: S. cerevisiae rad18 mutant growth inhibition, stronger effect = higher value
Method in brief: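 Compounds are applied to a repair-deficient yeast strain, and growth is compared with that of vehicle-treated cultures to give percent inhibition.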

[17] = at 5.0 µM (retest, dose inferred, filed as 0.5)
[18] = at 50.0 µM (retest, dose inferred, filed as 5.0)

Measured: growth inhibition

COc1ccc(C(NCCNC(c2ccc(OC)c(OC)c2)c2cc3c(cc2O)OCO3)c2cc3c(cc2O)OCO3)cc1OC (stereo not drawn)
active: [1]; at 33.0 µM 89% | [1]; at 100.0 µM 99% | [2]; at 33.0 µM 87% | [2]; at 100.0 µM 97% | [3]; at 100.0 µM 99% | [4]; at 33.0 µM 74% | [4]; at 100.0 µM 99% | [5]; at 33.0 µM 78% | [5]; [18] 95% | [5]; at 100.0 µM 99% | [6]; at 33.0 µM 92% | [6]; at 100.0 µM 99% | [7]; at 50.0 µM 72.2% | [8]; at 100.0 µM 98% | [9]; at 100.0 µM 98% | [10]; at 100.0 µM 99% | [11]; at 33.0 µM 84% | [11]; at 100.0 µM 99% | [12]; at 100.0 µM 99%
inactive: [1]; at 1.2 µM -1% | [1]; at 3.7 µM -6% | [1]; at 11.0 µM 7% | [2]; at 1.2 µM -6% | [2]; at 3.7 µM -11% | [2]; at 11.0 µM 10% | [3]; at 1.2 µM 2% | [3]; at 3.7 µM 4% | [3]; at 11.0 µM 3% | [3]; at 33.0 µM 3% | [4]; at 1.2 µM 4% | [4]; at 3.7 µM -10% | [4]; [17] -12% | [4]; at 11.0 µM 19% | [4]; [18] 7% | [4]; at 50.0 µM 38.2% | [5]; at 1.2 µM -1% | [5]; at 3.7 µM 1% | [5]; [17] -11% | [5]; at 11.0 µM 9% | [5]; at 50.0 µM 27.9% | [6]; at 1.2 µM 1% | [6]; at 3.7 µM 5% | [6]; at 11.0 µM 27% | [7]; [17] 4% | [7]; [18] 48% | [8]; at 1.2 µM -6% | [8]; at 3.7 µM 1% | [8]; at 11.0 µM 7% | [8]; at 33.0 µM 18% | [9]; at 1.2 µM -1% | [9]; at 3.7 µM -6% | [9]; [17] -21% | [9]; at 11.0 µM 0% | [9]; at 33.0 µM 15% | [9]; [18] 28% | [9]; at 50.0 µM 54.8% | [10]; at 1.2 µM -1% | [10]; at 3.7 µM -2% | [10]; at 11.0 µM 7% | [10]; at 33.0 µM 50% | [11]; at 1.2 µM 2% | [11]; at 3.7 µM 1% | [11]; at 11.0 µM 12% | [12]; at 1.2 µM 2% | [12]; at 3.7 µM 0% | [12]; at 11.0 µM 4% | [12]; at 33.0 µM 63% | [13]; [17] -29% | [13]; [18] 34% | [13]; at 50.0 µM 46.6%

N=C1N=Nc2nc(C3(c4nc5n(c4O)C(=N)N=N5)Cc4ccccc4C3=O)c(O)n21 (stereo not drawn)
active: [3]; at 33.0 µM 90% | [3]; at 100.0 µM 99% | [4]; at 50.0 µM 82.2% | [4]; at 100.0 µM 94% | [5]; at 100.0 µM 87% | [6]; at 33.0 µM 94% | [6]; at 100.0 µM 99% | [7]; [18] 70% | [9]; at 50.0 µM 85.5% | [9]; at 100.0 µM 86% | [10]; at 100.0 µM 89% | [11]; at 100.0 µM 95% | [13]; at 50.0 µM 92.7% | [16]; at 33.0 µM 75% | [16]; at 100.0 µM 96%
inactive: [14]; at 1.2 µM 3% | [14]; at 3.7 µM 7% | [14]; at 11.0 µM 11% | [14]; at 33.0 µM 23% | [14]; at 100.0 µM 67% | [2]; at 1.2 µM -2% | [2]; at 3.7 µM 0% | [2]; at 11.0 µM -1% | [2]; at 33.0 µM -1% | [2]; at 100.0 µM 3% | [3]; at 1.2 µM 5% | [3]; at 3.7 µM 7% | [3]; at 11.0 µM 22% | [4]; at 1.2 µM -9% | [4]; at 3.7 µM 34% | [4]; [17] 4% | [4]; at 11.0 µM -3% | [4]; at 33.0 µM 66% | [4]; [18] 38% | [5]; at 1.2 µM 2% | [5]; at 3.7 µM 4% | [5]; [17] 4% | [5]; at 11.0 µM 12% | [5]; at 33.0 µM 30% | [5]; [18] 28% | [5]; at 50.0 µM 59.1% | [6]; at 1.2 µM 7% | [6]; at 3.7 µM 21% | [6]; at 11.0 µM 48% | [7]; [17] 7% | [7]; at 50.0 µM 67% | [8]; at 1.2 µM 1% | [8]; at 3.7 µM 8% | [8]; at 11.0 µM 15% | [8]; at 33.0 µM 9% | [8]; at 100.0 µM 8% | [15]; [17] 13% | [15]; [18] 10% | [15]; at 50.0 µM 23.2% | [9]; at 1.2 µM 4% | [9]; at 3.7 µM 6% | [9]; [17] 0% | [9]; at 11.0 µM 9% | [9]; at 33.0 µM 45% | [9]; [18] 42% | [10]; at 1.2 µM 4% | [10]; at 3.7 µM 16% | [10]; at 11.0 µM 11% | [10]; at 33.0 µM 32% | [11]; at 1.2 µM 1% | [11]; at 3.7 µM 5% | [11]; at 11.0 µM 14% | [11]; at 33.0 µM 68% | [13]; [17] -63% | [13]; [18] 57% | [16]; at 1.2 µM 3% | [16]; at 3.7 µM 11% | [16]; at 11.0 µM 23%

CN(C)c1ccc(N=Nc2ccncc2)cc1
inactive: [1]; at 1.2 µM 1% | [1]; at 3.7 µM 1% | [1]; at 11.0 µM 15% | [1]; at 33.0 µM 33% | [2]; at 1.2 µM 3% | [2]; at 3.7 µM 12% | [2]; at 11.0 µM 64% | [3]; at 1.2 µM -2% | [3]; at 3.7 µM 12% | [3]; at 11.0 µM 31% | [3]; at 33.0 µM 35% | [3]; at 100.0 µM 49% | [4]; at 1.2 µM 8% | [4]; at 3.7 µM 11% | [4]; [17] -86% | [4]; at 11.0 µM 31% | [4]; at 33.0 µM 55% | [4]; [18] 27% | [5]; at 1.2 µM -2% | [5]; at 3.7 µM 7% | [5]; [17] -41% | [5]; at 11.0 µM 19% | [5]; at 33.0 µM 18% | [5]; [18] -3% | [5]; at 50.0 µM 53.1% | [5]; at 100.0 µM 67% | [6]; at 1.2 µM 9% | [6]; at 3.7 µM 31% | [6]; at 11.0 µM 51% | [6]; at 33.0 µM 47% | [6]; at 100.0 µM 52% | [7]; [17] -19% | [7]; [18] 32% | [8]; at 1.2 µM 13% | [8]; at 3.7 µM 22% | [8]; at 11.0 µM 37% | [8]; at 33.0 µM 38% | [8]; at 100.0 µM 36% | [9]; at 1.2 µM 4% | [9]; at 3.7 µM 22% | [9]; [17] -13% | [9]; at 11.0 µM 60% | [10]; at 1.2 µM 3% | [10]; at 3.7 µM 7% | [10]; at 11.0 µM 22% | [10]; at 33.0 µM 23% | [10]; at 100.0 µM 20% | [11]; at 1.2 µM 7% | [11]; at 3.7 µM 11% | [11]; at 11.0 µM 29% | [11]; at 33.0 µM 42% | [11]; at 100.0 µM 47% | [12]; at 1.2 µM 15% | [12]; at 3.7 µM 41% | [12]; at 11.0 µM 63% | [12]; at 33.0 µM 67% | [12]; at 100.0 µM 68% | [13]; [17] -82% | [13]; [18] 4% | [13]; at 50.0 µM 67.7% | [16]; at 1.2 µM 6% | [16]; at 3.7 µM 24% | [16]; at 11.0 µM 35% | [16]; at 33.0 µM 19% | [16]; at 100.0 µM 31%
active: [1]; at 100.0 µM 71% | [2]; at 33.0 µM 87% | [2]; at 100.0 µM 82% | [4]; at 50.0 µM 82.3% | [4]; at 100.0 µM 77% | [7]; at 50.0 µM 70.6% | [9]; at 33.0 µM 78% | [9]; [18] 73% | [9]; at 50.0 µM 86.5% | [9]; at 100.0 µM 86%
